# Assay results as given in the supplement of paper PMC6992640.
# ± gives the standard deviation of the averaged measurements.
# Tested on: UCD52 (cells of a triple-negative basal-like breast cancer xenograft)
# Test: cell viability (% of vehicle); higher = less cytotoxic
# Conditions: 10 µM; 72 h
# 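Also: PDX cells carrying CMV promoter-driven luciferase, viability read as total photon flux per second by IVIS imaging following D-luciferin, vehicle control 0.1% DMSO.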
row,SMILES,cell viability
1,CC12CCC3c4ccc(O)cc4CCC3C1CCC2=O (centres undefined) [Estrone],87.3 ± 6.6
2,CO[C@@]1(NC(=O)[C@H](C(=O)[O-])c2ccc(O)cc2)C(=O)N2C(C(=O)[O-])=C(CSc3nnnn3C)CO[C@@H]21.[Na+].[Na+] [Moxalactam (sodium salt)],144 ± 7
3,CC(C)c1cc(C(=O)N2Cc3ccc(CN4CCN(C)CC4)cc3C2)c(O)cc1O,77.1 ± 2.9
4,Cl.O=C1NCC2(CCN(CCc3ccccc3)CC2)O1 [Fenspiride HCl],99.1 ± 6.4
5,C#C[C@]1(O)CC[C@H]2[C@@H]3CCC4=CC(=O)CC[C@@H]4[C@H]3C(=C)C[C@@]21CC [Etonogestrel],116 ± 14
6,Cc1cc(Nc2cc(CN3CCOCC3)c3nc(C)c(Cc4ccc(Cl)cc4F)n3n2)n[nH]1,103 ± 19
7,CCCC1O[C@@H]2C[C@H]3[C@@H]4CCC5=CC(=O)C=C[C@]5(C)[C@H]4[C@@H](O)C[C@]3(C)[C@]2(C(=O)CO)O1 (some centres undefined) [Budesonide],141 ± 9.5
8,CC(C)(C#N)c1cc(Cn2cncn2)cc(C(C)(C)C#N)c1 [Anastrozole],111 ± 11
9,O=C(Nc1cccc2c(=O)cc(-c3nn[nH]n3)oc12)c1ccc(OCCCCc2ccccc2)cc1 [Pranlukast],102 ± 2.1
10,CO[C@H]1C(=O)[C@]2(C)[C@@H](OC)C[C@H]3OC[C@@]3(OC(C)=O)[C@H]2[C@H](OC(=O)c2ccccc2)[C@]2(O)C[C@H](OC(=O)[C@H](O)[C@@H](NC(=O)OC(C)(C)C)c3ccccc3)C(C)=C1C2(C)C [Cabazitaxel],70.3 ± 4.9
11,COc1ccccc1OCC(O)CO (centres undefined) [Guaifensin],91.7 ± 1
12,O=C(Nc1c(Cl)cncc1Cl)c1ccc(OC(F)F)c(OCC2CC2)c1 [Roflumilast],119 ± 10
13,CCCCCC(O)C=CC1C(O)CC(=O)C1CCCCCCC(=O)O (centres undefined) [Alprostadil],124 ± 2.3
14,C#CC1(O)CCC2C3CCC4=CC(=O)CCC4C3CCC21C (centres undefined) [Norethindrone],93.3 ± 11
15,CCCc1nc(C(C)(C)O)c(C(=O)O)n1Cc1ccc(-c2ccccc2-c2nn[nH]n2)cc1 [Olmesartan],121 ± 15
16,CC12CCC3c4ccc(O)cc4CCC3C1CCC2O (centres undefined) [Estradiol],85.9 ± 4.8
17,N=C(N)NCCCC[C@@H]1NC(=O)CCSSC[C@@H](C(N)=O)NC(=O)[C@@H]2CCCN2C(=O)[C@H](Cc2c[nH]c3ccccc23)NC(=O)[C@H](CC(=O)O)NC(=O)CNC1=O [Eptifibatide],123 ± 15
18,C#CC1(O)CCC2C3CCC4=CC(=O)CCC4C3CCC21CC (centres undefined) [Levonorgestrel],83.6 ± 6.9
19,CCC(=O)OCC(=O)C1(OC(=O)CC)C(C)CC2C3CCC4=CC(=O)C=CC4(C)C3(Cl)C(O)CC21C (centres undefined) [Beclomethasone dipropionate],133 ± 3.9
20,C[C@@H]1C[C@H]2[C@H]3CCC4=CC(=O)C=C[C@]4(C)[C@@]3(F)[C@@H](O)C[C@]2(C)[C@@]1(O)C(=O)CO [Dexamethasone (DHAP)],168.4 ± 1.4

row,SMILES,cell viability
1,CCC(=O)OC1(C(=O)CCl)C(C)CC2C3CCC4=CC(=O)C=CC4(C)C3(F)C(O)CC21C (centres undefined) [Clobetasol propionate],142 ± 10
2,O=C(NS(=O)(=O)c1ccc(Br)s1)c1ccc(Cl)cc1Cl [Tasisulam],115 ± 25
3,Nc1nnc(-c2cccc(Cl)c2Cl)c(N)n1 [Lamotrigine],112 ± 15
4,Cl.O=C(CCCN1CCC(O)(c2ccc(Cl)cc2)CC1)c1ccc(F)cc1 [Haloperidol hydrochloride],63.4 ± 4.9
5,CC(=O)OC1(C(C)=O)CCC2C3C=C(C)C4=CC(=O)CCC4(C)C3CCC21C (centres undefined) [Megestrol Acetate],103 ± 16
6,O=c1c(O)c(-c2ccc(O)c(O)c2)oc2cc(O)cc(O)c12 [Quercetin],102 ± 1.3
7,O=NN(CCCl)C(=O)NCCCl [Carmustine],116 ± 5.4
8,O=C(CCCN1CCN(c2ccccn2)CC1)c1ccc(F)cc1 [Azaperone],66.9 ± 13
9,CC(NCCc1ccc(O)cc1)C(O)c1ccc(O)cc1.Cl (centres undefined) [Ritodrine HCl],86.3 ± 4.5
10,C#CC1(O)CCC2C3CCc4cc(OC)ccc4C3CCC21C (centres undefined) [Mestranol],71.2 ± 21
11,C=CCNC1=C2CC(C)CC(OC)C(O)C(C)C=C(C)C(OC(N)=O)C(OC)C=CC=C(C)C(=O)NC(=CC1=O)C2=O (centres undefined),91.6 ± 5.4
12,CCCN(CCC)S(=O)(=O)c1ccc(C(=O)O)cc1 [Probenecid],113 ± 6.4
13,Cc1onc(-c2ccccc2)c1C(=O)NC1C(=O)N2C1SC(C)(C)C2C(=O)[O-].O.[Na+] (centres undefined) [Oxacillin sodium monohydrate],105 ± 5
14,NS(=O)(=O)c1cc2c(cc1Cl)NCNS2(=O)=O [Hydrochlorothiazide],105 ± 3
15,NCCc1cnc[nH]1.O=P(O)(O)O.O=P(O)(O)O [Histamine Phosphate],99.9 ± 17
16,NCC(O)c1ccc(O)c(O)c1.O.O=C(O)C(O)C(O)C(=O)O (centres undefined) [Noradrenaline bitartrate monohydrate],142 ± 4.8
17,CCC1C(=O)N(C)c2cnc(Nc3ccc(C(=O)NC4CCC(N5CCN(CC6CC6)CC5)CC4)cc3OC)nc2N1C(C)C (centres undefined) [BI6727 (Volasertib)],116 ± 4.4
18,CCC1OC(=O)C(C)C(OC2CC(C)(OC)C(O)C(C)O2)C(C)C(OC2OC(C)CC(N(C)C)C2O)C(C)(O)CC(C)CN(C)C(C)C(O)C1(C)O (centres undefined) [Azithromycin],105 ± 26
19,CC(C)Cn1cnc2c(N)nc3ccccc3c21 [Imiquimod],76.7 ± 1.4
